In the library only some 11% were active in any assay of this set; here they are far more common.
IMPase inh: IMPase inhibition in cells; P97697; 120,000 tested, under 10 active; AID 901; inhibition (IP1 accumulation), % at 46.1 µM; CHO-M1 cells, IP1 accumulation, HTRF TR-FRET ratio; active = well fitted curve in the direction sought with a large enough effect in the signal ratio, not every such curve was filed as active; inconclusive = small, poorly fitted or top-dose-only effect, or a change in a side signal; inactive = no such curve, though single readings can be large or run the other way; the % refers to the signal ratio;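 also: cells stimulated with carbachol in lithium chloride buffer; plate controls were DMSO basal wells for no effect and reference inhibitor wells for full effect; higher means more IMPase inhibition seen as more IP1 and lower FRET ratio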
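Measured: the HTRF emission ratio (665/620 nm) plus the 620 nm donor channel, each fitted to the Hill equation to give AC50. Cells were CHO-M1 given compounds up to 46 uM and a 30 min carbachol stimulation at 37C.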
NPSR antagonist: blocks cAMP signaling of the human neuropeptide S receptor. Q6W5P4. CHO-NPSR cells, cAMP TR-FRET, antagonist mode. Potency, µM (series often up to 38.3 µM), without a hit: at the top dose activity change, negative = inhibition, actives largely listed as inhibitors. 220,000 compounds, 1% hits. AID 1461; also: potency is read from the fitted curve at half-maximal effect; % is scaled to controls: 0 for no effect and ±100 for the full control effect; nearly all actives have a fitted effect of over 50% in size
PNC assembly inh: inhibitors of perinucleolar compartment assembly | 140,000 compounds, 3.1% hits | activity change (PNC), negative = inhibition, % at 10 µM | AID 2417 | PC3M PTB-GFP, PNC prevalence imaging, 16 h; hits give low values;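 active = readout at or below -70, meaning at least 70% loss of cells showing the perinucleolar compartment, a nuclear body marking cancer cells; inconclusive = readout between -30 and a set limit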;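 also: plate controls were DMSO wells for no effect and camptothecin positive control wells for full effect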
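Read-out is percentage of cells bearing a perinucleolar compartment, from automated 20x imaging of fixed, Hoechst-stained PC3M PTB-GFP cells. Cells were seeded 4 h, then exposed 16 h to compound (23 nl of library stock) in duplicate plates.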
HPGD block: inhibitors of human 15-hydroxyprostaglandin dehydrogenase (HPGD); purified HPGD, NADH fluorescence kinetic, PGE2 substrate; P15428; 150,000 compounds, 4.3% hits; Potency, µM, without a hit: at the top dose activity change, negative = inhibition, usual class: inhibitors; active = well fitted inhibition curve with a large enough effect, not every such curve was filed as active; inconclusive = small, poorly fitted or top-dose-only effect, or another doubt; inactive = no such curve, though single readings can be large or run the other way; also: potency is read from the fitted curve at half-maximal effect; % is scaled to controls: 0 for no effect and ±100 for the full control effect
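20 nM HPGD preincubated 15 min at room temperature with compound in 50 mM Tris-HCl pH 8, 0.01% Tween 20. Started with 1 mM NAD+ and 30 uM prostaglandin E2; NADH fluorescence (360/450 nm) read 5 times over 30-s intervals, last minus first.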
ALDH1A1 inh-1: inhibitors of human aldehyde dehydrogenase 1A1; P00352; Potency, µM (highest dose often 75.3 µM), for the others: at the highest dose activity, negative = inhibition, actives largely listed as inhibitors; AID 1030; 220,000 compounds, 7.3% hits; Purified ALDH1A1, NADH fluorescence, propionaldehyde substrate; active = well fitted inhibition curve with a large enough effect, not every such curve was filed as active; inconclusive = small, poorly fitted or top-dose-only effect, or another doubt; inactive = no such curve, though single readings can be large or run the other way;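 also: potency is read from the fitted curve at half-maximal effect; plate controls were no enzyme wells and a reference inhibitor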
Target sequence (P00352 whole entry, looked up): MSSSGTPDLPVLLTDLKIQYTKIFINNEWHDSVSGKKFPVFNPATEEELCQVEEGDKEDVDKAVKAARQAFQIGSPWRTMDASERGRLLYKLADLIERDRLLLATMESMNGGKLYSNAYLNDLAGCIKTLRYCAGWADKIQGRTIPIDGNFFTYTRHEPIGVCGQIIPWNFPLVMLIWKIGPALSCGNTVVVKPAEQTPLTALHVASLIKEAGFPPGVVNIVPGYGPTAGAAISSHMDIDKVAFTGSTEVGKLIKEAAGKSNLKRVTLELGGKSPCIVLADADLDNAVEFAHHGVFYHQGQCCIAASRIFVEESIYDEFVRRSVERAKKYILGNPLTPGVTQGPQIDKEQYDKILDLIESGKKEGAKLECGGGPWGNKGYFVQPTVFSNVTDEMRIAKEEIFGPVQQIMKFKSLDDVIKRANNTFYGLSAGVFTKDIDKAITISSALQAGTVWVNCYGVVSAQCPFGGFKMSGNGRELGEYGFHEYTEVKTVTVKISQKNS
IMPase Li cell: IMPase inhibition in cells with lithium potentiation. AID 1457. CHO-M1 cells, IP1 TR-FRET (IP-One), carbachol + lithium. Potency, µM (doses to about 59.4 µM), inactives show at the highest dose activity, negative = IMPase inhibition, usual class: inhibitors. 210,000 compounds, 0.35% hits;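 also: IP1 builds up when IMPase is blocked and the TR-FRET signal falls; potency is read from the fitted curve at half-maximal effect; plate controls were basal vehicle for no effect and high inhibitor control for full effect; nearly all actives have a fitted effect of over 50% in size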
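CHO-M1, 2000 cells/well, 16–30 h culture; cpd + low Li+, 30 min 37C; lysis with d2-IP1/Eu-anti-IP1 Ab, 10 min RT; TR-FRET 665/620 ratio and 620 channel; AC50 via Hill.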
ALDH1A1 inh-2: Confirms inhibition of human ALDH1A1 with counterscreen. shares compounds with ALDH1A1 inh-1. purified ALDH1A1, NADH fluorescence, propionaldehyde/NAD+. Potency, µM (titrated, usually from 57.1 µM), for inactives: at the top dose activity change, negative = inhibition, usual class: inhibitors. 90 compounds, 90% hits. AID 493210; calls by dose curve
* marks the source's active call; other numbers are inactive results; ? = inconclusive; . = no result shown; [ ] = another dose, or the depositor's remark. Unless noted, calls follow the shape of the dose curve; as a rule, active = well fitted curve in the direction sought with a large enough effect; inconclusive = small, poorly fitted or top-dose-only effect, or another doubt; inactive = no such curve, though single readings can be large; an effect the other way counts as inactive or inconclusive.

SMILES	IMPase inh	NPSR antagonist	PNC assembly inh	HPGD block	ALDH1A1 inh-1	IMPase Li cell	ALDH1A1 inh-2
COc1ccc(/C=C2/C(=O)NC(=O)N(Cc3ccco3)C2=O)cc1	.	-8%	.	.	3%	-9%	.
O=c1c2ccccc2nc(-c2ccccc2)n1-c1ccccc1	.	-21%	.	.	.	.	.
O=c1[nH]c(=S)[nH]c(O)c1C(c1ccccn1)c1c(O)[nH]c(=S)[nH]c1=O	.	23%	.	.	?	-1%	.
O=C(CN1CC=C(c2ccccc2)CC1)NC(=O)NCc1ccco1	2	-4%[46.1 µM]	-1	-6%	-2%	4%[38.3 µM]	.
CC(C)N(C(=O)CCl)c1ccccc1	.	.	.	-6%	0.028µM*	-5%	0.05µM*
O=c1oc(Cl)c(Cl)c2ccccc12	2	?	.	-12%	0.56µM*	12%	0.25µM*
COc1ccc2c(c1)CCC1[C@@H]2CCC2(C)[C@@H](NCCCCCCN3C(=O)C=CC3=O)CC[C@@H]12 (stereo partly specified)	15	.	.	-5%	0.11µM*	13%	0.5µM*

Compound activity as filed in PubChem.
